Measured values as given in PMC7862700, “An all-to-all approach to the identification of sequence-specific readers for epigenetic DNA modifications on cytosine”.

Columns and labels:
Assay in all cases: DAPPL (digital affinity profiling via proximity ligation, sequencing); 10 mM Tris-HCl pH 7.5, 50 mM NaCl, 1 mM DTT, 4% glycerol, room temperature, 30 min; GST-TFs on glutathione beads, 16-mer random dsDNA library, 0.1% formaldehyde crosslink after washing; high values mean tight binding
FLI1 = target: T1, FLI1 (Homo sapiens, UniProt Q01543 1-452); conditions: protein: recombinant; tags: N-terminal GST; dsDNA, one strand shown
T1 sequence: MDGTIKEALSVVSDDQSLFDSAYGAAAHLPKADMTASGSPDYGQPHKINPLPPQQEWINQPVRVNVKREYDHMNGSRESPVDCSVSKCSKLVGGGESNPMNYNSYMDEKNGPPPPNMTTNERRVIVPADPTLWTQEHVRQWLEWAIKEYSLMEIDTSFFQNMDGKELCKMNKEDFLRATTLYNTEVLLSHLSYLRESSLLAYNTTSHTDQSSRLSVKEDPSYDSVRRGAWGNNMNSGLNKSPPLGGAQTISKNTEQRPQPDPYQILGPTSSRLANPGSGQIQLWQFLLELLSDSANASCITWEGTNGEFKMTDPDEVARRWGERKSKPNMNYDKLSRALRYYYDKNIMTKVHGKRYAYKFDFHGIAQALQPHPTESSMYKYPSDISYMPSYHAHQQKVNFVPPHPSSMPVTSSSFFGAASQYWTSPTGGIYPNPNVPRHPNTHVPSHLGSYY
Procedure, shortened: (§1)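 Binding signal is defined as a hexamer's read frequency for one factor over its frequency for the tag-only sample. To obtain reads, GST-fused human transcription factors were expressed in yeast, captured on glutathione beads, barcoded with DNA and pooled with that sample. Pools met 200 nmole of a 16-mer random double-stranded DNA library in Tris/NaCl/DTT/glycerol buffer for 30 min at room temperature before washing, 0.1% formaldehyde crosslinking, proximity ligation (BsaI/T4 ligase, 1 h, 37 °C), PCR and Illumina NextSeq500 sequencing.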

ELK1 = target: T2, ELK1 (Homo sapiens, UniProt P19419 1-428); conditions: protein: recombinant; tags: N-terminal GST; dsDNA, one strand shown
T2 sequence: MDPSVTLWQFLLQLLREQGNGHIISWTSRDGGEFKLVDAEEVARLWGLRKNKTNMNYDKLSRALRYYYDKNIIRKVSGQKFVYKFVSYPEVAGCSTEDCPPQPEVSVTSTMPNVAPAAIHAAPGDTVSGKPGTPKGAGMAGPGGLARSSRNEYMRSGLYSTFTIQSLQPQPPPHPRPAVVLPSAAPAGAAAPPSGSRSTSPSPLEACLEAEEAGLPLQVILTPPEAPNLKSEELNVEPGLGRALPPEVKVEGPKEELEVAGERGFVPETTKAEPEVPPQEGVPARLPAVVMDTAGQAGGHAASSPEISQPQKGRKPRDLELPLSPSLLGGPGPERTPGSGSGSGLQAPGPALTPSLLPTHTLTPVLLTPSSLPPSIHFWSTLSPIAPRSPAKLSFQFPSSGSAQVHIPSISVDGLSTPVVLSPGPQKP
Procedure, shortened: as §1

GABPA = target: T3, GABPA (Homo sapiens, UniProt Q06546 1-454); conditions: protein: recombinant; tags: N-terminal GST; dsDNA, one strand shown
T3 sequence: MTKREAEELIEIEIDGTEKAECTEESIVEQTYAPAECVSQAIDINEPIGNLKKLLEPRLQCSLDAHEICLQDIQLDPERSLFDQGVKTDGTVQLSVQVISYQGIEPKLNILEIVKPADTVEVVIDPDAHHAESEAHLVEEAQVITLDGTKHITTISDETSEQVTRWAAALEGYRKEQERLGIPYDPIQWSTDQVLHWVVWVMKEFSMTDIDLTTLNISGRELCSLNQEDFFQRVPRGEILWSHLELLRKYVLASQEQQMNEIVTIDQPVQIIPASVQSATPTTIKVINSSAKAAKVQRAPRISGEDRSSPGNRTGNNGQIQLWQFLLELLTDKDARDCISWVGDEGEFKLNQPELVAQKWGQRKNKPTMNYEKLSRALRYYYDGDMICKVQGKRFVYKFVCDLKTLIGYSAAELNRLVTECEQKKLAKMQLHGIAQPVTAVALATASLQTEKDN
Procedure, shortened: as §1

ERG = target: T4, ERG (Homo sapiens, UniProt P11308 1-479); conditions: protein: recombinant; tags: N-terminal GST; dsDNA, one strand shown
T4 sequence: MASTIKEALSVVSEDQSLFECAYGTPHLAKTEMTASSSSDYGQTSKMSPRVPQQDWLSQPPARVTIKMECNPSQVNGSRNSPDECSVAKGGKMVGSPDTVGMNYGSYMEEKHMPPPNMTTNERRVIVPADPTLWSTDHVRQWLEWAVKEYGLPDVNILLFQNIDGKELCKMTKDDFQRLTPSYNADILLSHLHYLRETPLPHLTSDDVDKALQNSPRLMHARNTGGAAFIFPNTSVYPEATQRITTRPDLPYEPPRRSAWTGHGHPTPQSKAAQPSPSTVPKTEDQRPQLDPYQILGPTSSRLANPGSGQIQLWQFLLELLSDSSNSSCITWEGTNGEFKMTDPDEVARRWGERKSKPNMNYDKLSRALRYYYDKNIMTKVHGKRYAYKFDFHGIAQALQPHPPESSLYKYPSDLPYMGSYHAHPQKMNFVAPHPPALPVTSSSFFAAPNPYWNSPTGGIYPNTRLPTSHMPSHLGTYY
Procedure, shortened: as §1

ELF1 = ELF1 (Homo sapiens, UniProt P32519 1-619); conditions: protein: recombinant; tags: N-terminal GST; dsDNA, one strand shown
Chain of ELF1 (P32519 whole entry): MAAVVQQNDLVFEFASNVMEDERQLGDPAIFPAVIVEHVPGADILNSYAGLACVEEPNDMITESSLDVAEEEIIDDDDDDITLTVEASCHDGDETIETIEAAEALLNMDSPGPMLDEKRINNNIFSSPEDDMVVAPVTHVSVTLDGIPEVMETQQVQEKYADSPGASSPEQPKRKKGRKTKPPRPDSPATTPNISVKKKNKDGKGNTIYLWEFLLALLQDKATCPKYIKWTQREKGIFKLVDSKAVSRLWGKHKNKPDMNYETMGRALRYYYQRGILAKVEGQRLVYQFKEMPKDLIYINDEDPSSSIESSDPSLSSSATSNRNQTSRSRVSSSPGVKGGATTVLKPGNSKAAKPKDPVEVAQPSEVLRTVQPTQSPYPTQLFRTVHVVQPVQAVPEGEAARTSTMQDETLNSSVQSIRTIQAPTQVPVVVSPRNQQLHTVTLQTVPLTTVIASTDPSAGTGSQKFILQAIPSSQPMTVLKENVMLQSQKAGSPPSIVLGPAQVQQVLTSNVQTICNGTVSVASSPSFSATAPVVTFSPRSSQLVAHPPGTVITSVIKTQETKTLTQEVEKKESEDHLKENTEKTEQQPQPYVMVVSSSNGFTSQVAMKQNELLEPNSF
Procedure, shortened: as §1

EHF = target: T5, EHF (Homo sapiens, UniProt Q9NZC4 1-300); conditions: protein: recombinant; tags: N-terminal GST; dsDNA, one strand shown
T5 sequence: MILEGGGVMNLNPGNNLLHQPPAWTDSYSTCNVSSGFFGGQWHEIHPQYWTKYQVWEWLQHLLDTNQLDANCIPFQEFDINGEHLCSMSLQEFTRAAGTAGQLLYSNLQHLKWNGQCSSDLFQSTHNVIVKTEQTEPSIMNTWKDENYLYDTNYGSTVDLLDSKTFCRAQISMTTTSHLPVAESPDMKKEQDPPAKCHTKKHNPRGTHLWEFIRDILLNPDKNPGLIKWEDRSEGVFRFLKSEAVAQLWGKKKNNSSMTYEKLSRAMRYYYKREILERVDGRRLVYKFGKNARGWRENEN
Procedure, shortened: as §1

SPI1 = SPI1 (Homo sapiens, UniProt P17947 1-270); conditions: protein: recombinant; tags: N-terminal GST; dsDNA, one strand shown
Procedure, shortened: as §1

SPIB = SPIB (Homo sapiens, UniProt Q01892 1-262); conditions: protein: recombinant; tags: N-terminal GST; dsDNA, one strand shown
Chain of SPIB (Q01892 whole entry): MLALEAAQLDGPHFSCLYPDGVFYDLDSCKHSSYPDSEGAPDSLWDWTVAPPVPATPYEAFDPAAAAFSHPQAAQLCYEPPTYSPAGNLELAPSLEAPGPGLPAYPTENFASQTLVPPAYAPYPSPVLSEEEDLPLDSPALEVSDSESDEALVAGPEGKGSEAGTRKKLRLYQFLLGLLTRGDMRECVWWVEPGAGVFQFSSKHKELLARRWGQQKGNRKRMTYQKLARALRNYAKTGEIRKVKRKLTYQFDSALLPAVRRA
Procedure, shortened: as §1

ELK3 = target: T6, ELK3 (Homo sapiens, UniProt P41970 1-407); conditions: protein: recombinant; tags: N-terminal GST; dsDNA, one strand shown
T6 sequence: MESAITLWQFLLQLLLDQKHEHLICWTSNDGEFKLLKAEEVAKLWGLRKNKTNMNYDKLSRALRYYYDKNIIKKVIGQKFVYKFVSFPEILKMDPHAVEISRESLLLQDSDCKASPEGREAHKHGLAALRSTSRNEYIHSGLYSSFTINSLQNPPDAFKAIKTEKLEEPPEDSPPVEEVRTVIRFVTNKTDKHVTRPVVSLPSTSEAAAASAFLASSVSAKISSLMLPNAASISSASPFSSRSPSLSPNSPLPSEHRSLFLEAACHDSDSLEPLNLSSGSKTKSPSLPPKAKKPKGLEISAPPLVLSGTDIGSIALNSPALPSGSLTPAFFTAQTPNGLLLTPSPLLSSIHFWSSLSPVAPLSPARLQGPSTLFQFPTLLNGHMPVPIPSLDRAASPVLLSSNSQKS
Procedure, shortened: as §1

FEV = target: T7, FEV (Homo sapiens, UniProt Q99581 1-238); conditions: protein: recombinant; tags: N-terminal GST; dsDNA, one strand shown
T7 sequence: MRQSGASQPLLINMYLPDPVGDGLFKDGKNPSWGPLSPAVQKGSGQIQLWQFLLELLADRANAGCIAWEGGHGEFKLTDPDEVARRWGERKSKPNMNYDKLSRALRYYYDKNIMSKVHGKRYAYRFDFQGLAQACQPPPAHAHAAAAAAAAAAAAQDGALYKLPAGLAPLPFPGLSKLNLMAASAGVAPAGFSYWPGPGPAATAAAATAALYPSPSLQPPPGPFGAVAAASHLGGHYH
Procedure, shortened: as §1

ETV5 = ETV5 (Homo sapiens, UniProt P41161 1-510); conditions: protein: recombinant; tags: N-terminal GST; dsDNA, one strand shown
Chain of ETV5 (P41161 whole entry): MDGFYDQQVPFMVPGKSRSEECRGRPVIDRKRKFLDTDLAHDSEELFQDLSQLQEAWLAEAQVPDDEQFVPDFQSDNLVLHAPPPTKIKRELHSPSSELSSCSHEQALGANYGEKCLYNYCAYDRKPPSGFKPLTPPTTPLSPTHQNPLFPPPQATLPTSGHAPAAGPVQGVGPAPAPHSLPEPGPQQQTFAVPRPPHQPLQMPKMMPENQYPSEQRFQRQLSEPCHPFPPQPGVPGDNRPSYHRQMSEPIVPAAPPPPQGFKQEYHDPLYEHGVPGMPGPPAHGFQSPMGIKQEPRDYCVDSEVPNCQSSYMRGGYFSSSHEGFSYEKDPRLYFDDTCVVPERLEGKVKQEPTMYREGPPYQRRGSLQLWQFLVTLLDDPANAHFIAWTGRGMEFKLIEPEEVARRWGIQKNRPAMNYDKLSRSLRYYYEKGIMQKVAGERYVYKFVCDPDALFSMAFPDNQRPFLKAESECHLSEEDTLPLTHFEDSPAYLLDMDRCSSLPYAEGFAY
Procedure, shortened: as §1

HSF1 = HSF1 (Homo sapiens, UniProt Q00613 1-529); conditions: protein: recombinant; tags: N-terminal GST; chain copies: 3; dsDNA, one strand shown
Chain of HSF1 (Q00613 whole entry): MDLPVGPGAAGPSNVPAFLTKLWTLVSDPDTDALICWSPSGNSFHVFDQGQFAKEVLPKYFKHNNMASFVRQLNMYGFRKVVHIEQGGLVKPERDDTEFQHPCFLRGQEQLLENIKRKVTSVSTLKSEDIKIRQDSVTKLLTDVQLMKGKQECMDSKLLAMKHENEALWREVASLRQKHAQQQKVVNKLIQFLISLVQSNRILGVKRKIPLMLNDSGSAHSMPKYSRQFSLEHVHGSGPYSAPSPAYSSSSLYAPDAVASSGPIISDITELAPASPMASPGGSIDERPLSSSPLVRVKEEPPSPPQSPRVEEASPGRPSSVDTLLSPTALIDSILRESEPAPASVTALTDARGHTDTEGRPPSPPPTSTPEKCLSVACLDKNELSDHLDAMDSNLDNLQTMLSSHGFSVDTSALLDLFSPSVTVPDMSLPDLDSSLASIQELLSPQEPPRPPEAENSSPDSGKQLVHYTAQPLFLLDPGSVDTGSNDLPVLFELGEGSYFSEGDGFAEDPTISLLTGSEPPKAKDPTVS
Procedure, shortened: as §1

SPIC = target: T8, SPIC (Homo sapiens, UniProt Q8N5J4 1-248); conditions: protein: recombinant; tags: N-terminal GST; dsDNA, one strand shown
T8 sequence: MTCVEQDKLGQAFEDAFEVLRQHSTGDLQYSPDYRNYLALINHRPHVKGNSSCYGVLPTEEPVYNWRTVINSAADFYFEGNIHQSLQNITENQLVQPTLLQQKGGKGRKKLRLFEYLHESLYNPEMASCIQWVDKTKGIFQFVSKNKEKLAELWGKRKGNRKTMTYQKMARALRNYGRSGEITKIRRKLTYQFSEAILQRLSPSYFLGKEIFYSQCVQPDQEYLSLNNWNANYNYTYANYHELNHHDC
Procedure, shortened: as §1

ELF4 = ELF4 (Homo sapiens, UniProt Q99607 1-663); conditions: protein: recombinant; tags: N-terminal GST; dsDNA, one strand shown
Chain of ELF4 (Q99607 whole entry): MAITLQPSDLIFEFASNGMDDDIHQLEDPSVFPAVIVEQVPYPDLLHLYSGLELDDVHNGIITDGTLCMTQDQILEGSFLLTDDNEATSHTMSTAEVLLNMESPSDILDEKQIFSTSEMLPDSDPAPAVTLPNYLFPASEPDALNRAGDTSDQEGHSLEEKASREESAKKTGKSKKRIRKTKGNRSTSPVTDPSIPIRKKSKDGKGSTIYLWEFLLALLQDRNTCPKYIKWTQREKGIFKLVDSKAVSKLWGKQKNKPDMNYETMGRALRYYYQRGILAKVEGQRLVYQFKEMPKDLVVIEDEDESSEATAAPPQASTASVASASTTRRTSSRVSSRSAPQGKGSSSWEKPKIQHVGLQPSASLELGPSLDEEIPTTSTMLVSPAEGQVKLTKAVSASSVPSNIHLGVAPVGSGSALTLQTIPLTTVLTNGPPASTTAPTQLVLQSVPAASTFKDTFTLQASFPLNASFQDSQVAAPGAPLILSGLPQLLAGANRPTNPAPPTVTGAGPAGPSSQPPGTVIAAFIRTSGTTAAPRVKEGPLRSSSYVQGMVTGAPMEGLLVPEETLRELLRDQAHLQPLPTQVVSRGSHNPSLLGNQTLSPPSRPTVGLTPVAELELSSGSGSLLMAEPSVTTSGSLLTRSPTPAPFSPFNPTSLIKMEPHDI
Procedure, shortened: as §1

ELK4 = target: T9, ELK4 (Homo sapiens, UniProt P28324-2 1-405); conditions: protein: recombinant; tags: N-terminal GST; dsDNA, one strand shown
T9 sequence: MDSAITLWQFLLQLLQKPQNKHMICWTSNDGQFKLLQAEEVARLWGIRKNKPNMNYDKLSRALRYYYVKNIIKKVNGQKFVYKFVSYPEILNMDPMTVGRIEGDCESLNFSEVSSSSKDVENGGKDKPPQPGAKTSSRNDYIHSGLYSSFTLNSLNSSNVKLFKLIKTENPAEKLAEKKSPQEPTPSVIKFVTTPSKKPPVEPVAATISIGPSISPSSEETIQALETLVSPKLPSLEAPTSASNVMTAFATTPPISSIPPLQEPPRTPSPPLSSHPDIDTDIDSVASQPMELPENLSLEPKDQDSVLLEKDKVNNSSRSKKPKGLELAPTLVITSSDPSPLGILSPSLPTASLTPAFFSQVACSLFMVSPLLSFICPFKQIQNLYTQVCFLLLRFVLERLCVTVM
Procedure, shortened: as §1

ETV2 = target: T10, ETV2 (Homo sapiens, UniProt O00321 1-342); conditions: protein: recombinant; tags: N-terminal GST; dsDNA, one strand shown
T10 sequence: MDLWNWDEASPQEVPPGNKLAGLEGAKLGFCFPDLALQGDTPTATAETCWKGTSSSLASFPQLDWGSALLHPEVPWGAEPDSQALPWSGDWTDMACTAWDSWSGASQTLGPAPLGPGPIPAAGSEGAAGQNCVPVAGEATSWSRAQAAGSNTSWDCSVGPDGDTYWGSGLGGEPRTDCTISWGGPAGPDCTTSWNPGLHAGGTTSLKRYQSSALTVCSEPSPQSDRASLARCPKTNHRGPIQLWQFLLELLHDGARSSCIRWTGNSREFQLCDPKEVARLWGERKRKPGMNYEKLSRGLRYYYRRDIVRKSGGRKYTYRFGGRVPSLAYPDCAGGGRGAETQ
Procedure, shortened: as §1

ELF3 = target: T11, ELF3 (Homo sapiens, UniProt P78545 1-371); conditions: protein: recombinant; tags: N-terminal GST; dsDNA, one strand shown
T11 sequence: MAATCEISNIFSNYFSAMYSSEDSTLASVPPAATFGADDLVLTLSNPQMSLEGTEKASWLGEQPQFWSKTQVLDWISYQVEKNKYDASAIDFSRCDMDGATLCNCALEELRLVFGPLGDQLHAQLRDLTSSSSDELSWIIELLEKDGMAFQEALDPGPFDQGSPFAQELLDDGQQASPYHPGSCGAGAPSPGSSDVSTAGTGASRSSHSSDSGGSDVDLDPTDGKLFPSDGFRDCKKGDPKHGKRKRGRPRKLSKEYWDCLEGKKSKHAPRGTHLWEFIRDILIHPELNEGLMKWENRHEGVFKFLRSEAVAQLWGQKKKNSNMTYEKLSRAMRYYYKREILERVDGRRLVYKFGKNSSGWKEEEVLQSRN
Procedure, shortened: as §1

CRX = CRX (Homo sapiens, UniProt O43186 1-299); conditions: protein: recombinant; tags: N-terminal GST; dsDNA, one strand shown
Chain of CRX (O43186 whole entry): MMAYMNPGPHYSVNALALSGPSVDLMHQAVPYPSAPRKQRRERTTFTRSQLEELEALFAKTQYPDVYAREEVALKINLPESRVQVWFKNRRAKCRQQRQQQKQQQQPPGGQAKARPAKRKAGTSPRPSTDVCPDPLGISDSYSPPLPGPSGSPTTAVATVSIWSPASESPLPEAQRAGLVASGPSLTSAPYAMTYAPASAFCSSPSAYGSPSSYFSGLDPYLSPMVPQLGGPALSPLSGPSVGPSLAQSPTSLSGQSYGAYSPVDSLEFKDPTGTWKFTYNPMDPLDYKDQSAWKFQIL
Procedure, shortened: as §1

ETV1 = ETV1 (Homo sapiens, UniProt P50549 1-477); conditions: protein: recombinant; tags: N-terminal GST; dsDNA, one strand shown
Chain of ETV1 (P50549 whole entry): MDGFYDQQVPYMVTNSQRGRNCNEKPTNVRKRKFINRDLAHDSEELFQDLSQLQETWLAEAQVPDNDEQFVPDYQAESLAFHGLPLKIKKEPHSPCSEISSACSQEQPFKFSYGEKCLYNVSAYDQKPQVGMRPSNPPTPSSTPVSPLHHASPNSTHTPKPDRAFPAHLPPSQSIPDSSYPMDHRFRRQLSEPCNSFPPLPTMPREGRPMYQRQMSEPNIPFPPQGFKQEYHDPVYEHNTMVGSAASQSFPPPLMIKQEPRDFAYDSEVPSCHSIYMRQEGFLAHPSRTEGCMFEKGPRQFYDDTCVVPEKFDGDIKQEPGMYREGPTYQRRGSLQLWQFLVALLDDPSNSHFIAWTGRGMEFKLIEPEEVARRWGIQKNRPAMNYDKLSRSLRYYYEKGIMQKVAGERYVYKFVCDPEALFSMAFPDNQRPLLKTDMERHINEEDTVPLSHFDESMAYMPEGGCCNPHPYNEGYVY
Procedure, shortened: as §1

TGGCTA
binding signal (FLI1): 1.15 fold enrichment (6-mer frequency, TF over GST control) | binding signal (ELK1): 1.23 fold enrichment (6-mer frequency, TF over GST control) | binding signal (GABPA): 1.24 fold enrichment (6-mer frequency, TF over GST control) | binding signal (ERG): 1.17 fold enrichment (6-mer frequency, TF over GST control) | binding signal (ELF1): 1.22 fold enrichment (6-mer frequency, TF over GST control) | binding signal (EHF): 1.19 fold enrichment (6-mer frequency, TF over GST control) | binding signal (SPI1): 1.2 fold enrichment (6-mer frequency, TF over GST control) | binding signal (SPIB): 1.31 fold enrichment (6-mer frequency, TF over GST control) | binding signal (ELK3): 1.14 fold enrichment (6-mer frequency, TF over GST control) | binding signal (FEV): 1.22 fold enrichment (6-mer frequency, TF over GST control) | binding signal (ETV5): 1.2 fold enrichment (6-mer frequency, TF over GST control) | binding signal (HSF1): 1.25 fold enrichment (6-mer frequency, TF over GST control) | binding signal (SPIC): 1.25 fold enrichment (6-mer frequency, TF over GST control) | binding signal (ELF4): 1.19 fold enrichment (6-mer frequency, TF over GST control) | binding signal (ELK4): 1.47 fold enrichment (6-mer frequency, TF over GST control) | binding signal (ETV2): 1.23 fold enrichment (6-mer frequency, TF over GST control) | binding signal (ELF3): 1.27 fold enrichment (6-mer frequency, TF over GST control) | binding signal (CRX): 1.35 fold enrichment (6-mer frequency, TF over GST control) | binding signal (ETV1): 1.16 fold enrichment (6-mer frequency, TF over GST control)
